Measured values from the supplement of paper PMC7695840.

Test system: Staphylococcus aureus MW2 delta-mecA (mecA-)
Experiment: normalized GFP fluorescence (growth of mecA- strain) (fraction of control range); higher = more growth of mecA- strain
Conditions: compound concentration: 150 uM; cefoxitin: subinhibitory; fluorescent label: GFP
Procedure, shortened: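 Single-replicate 1536-well plates carried 150 μM compound (1.5% DMSO), onto which 5 µL/well of a 1:1 mix of pre-induced S. aureus MW2 cells was dispensed: gene-carrying cells tagged with DsRed and deletion cells tagged with GFP, in LB with a subinhibitory antibiotic dose set daily. Incubation ran 20 h at 37 °C, 90% humidity, unshaken, followed by DsRed (540/590) and GFP (485/520) reads. Per-plate scaling of each channel used single-strain control medians, and plates with high untreated ratios and rows with DsRed/GFP >10 were excluded.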

| Compound | normalized GFP fluorescence |
| --- | --- |
| O=C(CCCN1CCC(O)(c2ccc(Cl)cc2)CC1)c1ccc(F)cc1 | 0.45 |
| CCC(C)CCCCC(=O)NC(CCN)C(=O)NC(C(=O)NC(CCN)C(=O)NC1CCNC(=O)C(C(C)O)NC(=O)C(CCN)NC(=O)C(CCN)NC(=O)C(CC(C)C)NC(=O)C(Cc2ccccc2)NC(=O)C(CCN)NC1=O)C(C)O (configuration not stated) | 0.159 |
| CN1C(C(=O)Nc2ccccn2)=C(O)c2sc(Cl)cc2S1(=O)=O | 0.116 |
| N#Cc1c(N(CC(=O)O)CC(=O)O)sc(C(=O)O)c1CC(=O)O [Strontium ranelate (Protelos)] | 0.212 |
| O=C(Nc1cccc2c(=O)cc(-c3nnn[nH]3)oc12)c1ccc(OCCCCc2ccccc2)cc1 [Pranlukast] | 0.0957 |
| CN1C(C(=O)Nc2ccccn2)=C(O)c2sccc2S1(=O)=O | 0.0134 |
| OCc1ccccc1O | 0.351 |
| CCCCNc1ccc(C(=O)OCCN(C)C)cc1 | 0.243 |
| COc1ccc(CC2c3cc(OC)c(OC)cc3CC[N+]2(C)CCC(=O)OCCCCCOC(=O)CC[N+]2(C)CCc3cc(OC)c(OC)cc3C2Cc2ccc(OC)c(OC)c2)cc1OC (configuration not stated) | 0.325 |
| CC/C(=C(/CC)c1ccc(O)cc1)c1ccc(O)cc1 | 0.0115 |
| CN[C@@H]1[C@H](O[C@H]2[C@H](O[C@H]3[C@H](O)[C@@H](O)[C@H](N=C(N)N)[C@@H](O)[C@@H]3N=C(N)N)O[C@@H](C)[C@]2(O)C=O)O[C@@H](CO)[C@H](O)[C@H]1O | 0.752 |
| C#C[C@]1(O)CC[C@H]2[C@@H]3CCc4cc(O)ccc4[C@H]3CC[C@@]21C [Ethinyl Estradiol] | 0.246 |
